# Test results as given in publication PMC5540273 (PLoS ONE, 2017).
# Values joined by “and” are separate entries in the source; they are usually repeats but may differ in a detail not shown here. Equal values may be shown once. Read-outs that look alike come from different tables or passages of the source.
# Assays:
# PAK4 = settings: concentration: 1 μM, replicates: in singlicate, n = 1
# PAK6 = settings: concentration: 1 μM, replicates: in singlicate, n = 1
# PAK7 = settings: concentration: 1 μM, replicates: in singlicate; n = 1
# PCTK1 = system: T1, PCTK1; settings: concentration: 1 μM, replicates: in singlicate; n = 1
# T1 construct: gene CDK16
# PCTK2 = system: T2, PCTK2; settings: concentration: 1 μM, replicates: in singlicate, n = 1
# T2 construct: gene CDK17
# PCTK3 = system: T3, PCTK3; settings: concentration: 1 μM, replicates: in singlicate, n = 1
# T3 construct: gene CDK18
# PDGFRA = settings: concentration: 1 μM, replicates: in singlicate, n = 1
# PDGFRB = settings: concentration: 1 μM, replicates: in singlicate, n = 1
# PDPK1 = settings: concentration: 1 μM, replicates: in singlicate, n = 1
# PFTAIRE2 = settings: concentration: 1 μM, replicates: in singlicate, n = 1
# PFTK1 = system: T4, PFTK1; settings: concentration: 1 μM, replicates: in singlicate, n = 1
# T4 construct: gene CDK14
# PHKG1 = settings: concentration: 1 μM, replicates: in singlicate, n = 1
# PHKG2 = settings: concentration: 1 μM, replicates: in singlicate; n = 1
# PIK3C2B = settings: concentration: 1 μM, replicates: in singlicate; n = 1
# PIK3C2G = settings: concentration: 1 μM, replicates: in singlicate; n = 1
# PIK3CA = settings: concentration: 1 μM, replicates: in singlicate, n = 1
# PIK3CB = settings: concentration: 1 μM, replicates: in singlicate, n = 1
# PIK3CD = settings: concentration: 1 μM, replicates: in singlicate; n = 1
# PIK3CG = settings: concentration: 1 μM, replicates: in singlicate, n = 1
# PIK4CB = system: T5, PIK4CB; settings: concentration: 1 μM, replicates: in singlicate, n = 1
# T5 construct: gene PI4KB
# 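Also: KINOMEscan kinase panel screen.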
compound,measurement,setting,value
O=C(NCCNc1ccnc(Nc2ccc(F)cc2)n1)Nc1ccccc1F [GSK1379880],%Inh,PAK4,0%
same,%Inh,PAK6,0%
same,%Inh,PAK7,0%
same,%Inh,PCTK1,0%
same,%Inh,PCTK2,16%
same,%Inh,PCTK3,14%
same,%Inh,PDGFRA,0%
same,%Inh,PDGFRB,70%
same,%Inh,PDPK1,7%
same,%Inh,PFTAIRE2,21%
same,%Inh,PFTK1,13%
same,%Inh,PHKG1,0%
same,%Inh,PHKG2,0%
same,%Inh,PIK3C2B,0%
same,%Inh,PIK3C2G,62%
same,%Inh,PIK3CA,0%
same,%Inh,PIK3CB,0%
same,%Inh,PIK3CD,21%
same,%Inh,PIK3CG,0%
same,%Inh,PIK4CB,13%
CCc1ccnc(/C=C/c2n[nH]c3cc(Sc4ccccc4C(=O)NC)ccc23)c1,%Inh,PAK4,3%
same,%Inh,PAK6,0%
same,%Inh,PAK7,0%
same,%Inh,PCTK1,10%
same,%Inh,PCTK2,0%
same,%Inh,PCTK3,2%
same,%Inh,PDGFRA,99.8%
same,%Inh,PDGFRB,100%
same,%Inh,PDPK1,0%
same,%Inh,PFTAIRE2,0%
same,%Inh,PFTK1,8%
same,%Inh,PHKG1,17%
same,%Inh,PHKG2,6%
same,%Inh,PIK3C2B,0%
same,%Inh,PIK3C2G,0%
same,%Inh,PIK3CA,0%
same,%Inh,PIK3CB,0%
same,%Inh,PIK3CD,10%
same,%Inh,PIK3CG,0%
same,%Inh,PIK4CB,0%
NS(=O)(=O)c1cccc(-c2ccc3ncc(N4CCOCC4)nc3c2)c1 [GSK1535721],%Inh,PAK4,5%
same,%Inh,PAK6,0%
same,%Inh,PAK7,26%
same,%Inh,PCTK1,0%
same,%Inh,PCTK2,18%
same,%Inh,PCTK3,0%
same,%Inh,PDGFRA,21%
same,%Inh,PDGFRB,21%
same,%Inh,PDPK1,0%
same,%Inh,PFTAIRE2,5%
same,%Inh,PFTK1,24%
same,%Inh,PHKG1,0%
same,%Inh,PHKG2,41%
same,%Inh,PIK3C2B,0%
same,%Inh,PIK3C2G,14%
same,%Inh,PIK3CA,13%
same,%Inh,PIK3CB,12%
same,%Inh,PIK3CD,34%
same,%Inh,PIK3CG,29%
same,%Inh,PIK4CB,81%
N#Cc1c(N2CCOCC2)sc(-c2ccn[nH]2)c1-c1ccc(Cl)cc1,%Inh,PAK4,15%
same,%Inh,PAK6,29%
same,%Inh,PAK7,0%
same,%Inh,PCTK1,0%
same,%Inh,PCTK2,0%
same,%Inh,PCTK3,7%
same,%Inh,PDGFRA,3%
same,%Inh,PDGFRB,12%
same,%Inh,PDPK1,0%
same,%Inh,PFTAIRE2,0%
same,%Inh,PFTK1,19%
same,%Inh,PHKG1,9%
same,%Inh,PHKG2,0%
same,%Inh,PIK3C2B,31%
same,%Inh,PIK3C2G,37%
same,%Inh,PIK3CA,90%
same,%Inh,PIK3CB,97%
same,%Inh,PIK3CD,46%
same,%Inh,PIK3CG,20%
same,%Inh,PIK4CB,16%
Cl.Cl.Cl.Fc1ccc(-c2ncn(C3CCNCC3)c2-c2ccnc(Nc3ccccc3)n2)cc1 [SB-238039],%Inh,PAK4; 1 µM,9% and 12%
same,%Inh,PAK6; 1 µM,0% and 11%
same,%Inh,PAK7,10%
same,%Inh,PCTK1,0%
same,%Inh,PCTK2; 1 µM,0% and 4%
same,%Inh,PCTK3; 1 µM,0% and 6%
same,%Inh,PDGFRA; 1 µM,0% and 26%
same,%Inh,PDGFRB; 1 µM,52% and 13%
same,%Inh,PDPK1; 1 µM,6% and 0%
same,%Inh,PFTAIRE2; 1 µM,0% and 21%
same,%Inh,PFTK1; 1 µM,16% and 0%
same,%Inh,PHKG1; 1 µM,4% and 0%
same,%Inh,PHKG2,0%
same,%Inh,PIK3C2B,0%
same,%Inh,PIK3C2G,0%
same,%Inh,PIK3CA; 1 µM,6% and 0%
same,%Inh,PIK3CB; 1 µM,0% and 13%
same,%Inh,PIK3CD,0%
same,%Inh,PIK3CG; 1 µM,0% and 26%
same,%Inh,PIK4CB; 1 µM,7% and 34%
[2H]C([2H])(c1cccc(C(F)(F)F)c1C)n1ccn2c(=O)nc(N3CCOCC3)cc12 [GSK2336394],%Inh,PAK4,0%
same,%Inh,PAK6,0%
same,%Inh,PAK7,0%
same,%Inh,PCTK1,4%
same,%Inh,PCTK2,0%
same,%Inh,PCTK3,11%
same,%Inh,PDGFRA,0%
same,%Inh,PDGFRB,15%
same,%Inh,PDPK1,0%
same,%Inh,PFTAIRE2,0%
same,%Inh,PFTK1,12%
same,%Inh,PHKG1,0%
same,%Inh,PHKG2,0%
same,%Inh,PIK3C2B,0%
same,%Inh,PIK3C2G,0%
same,%Inh,PIK3CA,0%
same,%Inh,PIK3CB,97.5%
same,%Inh,PIK3CD,38%
same,%Inh,PIK3CG,0%
same,%Inh,PIK4CB,0%
COc1ccc(CNC(=O)NC2CCN(c3ccnc(Nc4ccc(OC)cc4)n3)C2)cc1 (stereo not shown) [GSK1379727],%Inh,PAK4,0%
same,%Inh,PAK6,0%
same,%Inh,PAK7,1%
same,%Inh,PCTK1,0%
same,%Inh,PCTK2,0%
same,%Inh,PCTK3,4%
same,%Inh,PDGFRA,0%
same,%Inh,PDGFRB,20%
same,%Inh,PDPK1,0%
same,%Inh,PFTAIRE2,7%
same,%Inh,PFTK1,9%
same,%Inh,PHKG1,0%
same,%Inh,PHKG2,0%
same,%Inh,PIK3C2B,0%
same,%Inh,PIK3C2G,0%
same,%Inh,PIK3CA,0%
same,%Inh,PIK3CB,0%
same,%Inh,PIK3CD,26%
same,%Inh,PIK3CG,0%
same,%Inh,PIK4CB,2%
CN(C1=C(c2ccccc2)C(=O)NC1=O)c1ccccc1 [SB-334860],%Inh,PAK4,5%
same,%Inh,PAK6,0%
same,%Inh,PAK7,18%
same,%Inh,PCTK1,5%
same,%Inh,PCTK2,8%
same,%Inh,PCTK3,11%
same,%Inh,PDGFRA,0%
same,%Inh,PDGFRB,19%
same,%Inh,PDPK1,5%
same,%Inh,PFTAIRE2,27%
same,%Inh,PFTK1,21%
same,%Inh,PHKG1,0%
same,%Inh,PHKG2,0%
same,%Inh,PIK3C2B,0%
same,%Inh,PIK3C2G,3%
same,%Inh,PIK3CA,0%
same,%Inh,PIK3CB,25%
same,%Inh,PIK3CD,7%
same,%Inh,PIK3CG,10%
same,%Inh,PIK4CB,13%
